# Experimental data taken from the supplement of paper PMC10646978.
# ± gives the standard deviation.
# Key:
# Conditions in all cases: modulator concentration 10 µM
# [1] = test system: RAW-Dual (murine macrophage reporter line); experiment: NF-kB reporter (SEAP) activity fold change vs agonist alone; higher = enhanced NF-kB activity
# Procedure, shortened: (§1)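 RAW-Dual murine macrophage reporter cells were plated at 50 000 per well in 384-well plates, pin-transferred compound to 10 μM final, and pre-incubated for 1 hour at 37 °C before a PRR agonist was added and the cells incubated overnight. NF-κB activity was read from supernatant SEAP with QUANTI-Blue at 620 nm absorbance, and IRF activity from Lucia luciferase with QUANTI-Luc by luminescence. Each signal was expressed as fold change by dividing by the mean agonist-only control on the same plate. Two replicate plates were averaged, with errors obtained by propagation.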
# [2] = test system: RAW-Dual (murine macrophage reporter line); experiment: IRF reporter (Lucia luciferase) activity fold change vs agonist alone; higher = enhanced IRF activity
# Procedure, shortened: as §1
# [3] = test system: RAW-Dual (murine macrophage reporter line); experiment: viability score (confluency relative to resting cells, overnight) (fraction); higher = more viable, active = viable (0.7 or more)
# Procedure, shortened: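 In 384-well plates, RAW-Dual macrophages received compound at a final 10 μM overnight. Two confluency masks were then made with IncuCyte software from IncuCyte images of all imaged wells. The viability score is defined as confluency relative to resting cells. Passing the cutoff required both masks to lie above 70% of resting cells.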
# [4] = agonist: CpG ODN 1826 0.5 ug/mL
SMILES,"NF-kB reporter [1, 4]",NF-kB reporter ([1]; agonist: LPS 0.1 ug/mL),NF-kB reporter ([1]; agonist: MPLA […]),IRF reporter ([2]; agonist: 3'3'-cGAMP 10 ug/mL),IRF reporter ([2]; agonist: LPS 0.1 ug/mL),IRF reporter ([2]; agonist: MPLA […]),viability score [3]
CCN(CC)c1ccc(C=C(C#N)c2n[nH]c(N)c2C#N)c(OC)c1,1.43 ± 0.16,0.885 ± 0.095,0.976 ± 0.092,0.577 ± 0.036,0.865 ± 0.12,1.18 ± 0.15,1.02 (active)
CCCCNC(=O)Cc1ccc(Br)cc1,0.947 ± 0.15,0.904 ± 0.11,0.913 ± 0.11,0.986 ± 0.052,1.29 ± 0.25,1.4 ± 0.33,0.989 (active)
CC(=O)c1ccc(NC(=O)c2ccccc2C(=O)O)cc1,1.27 ± 0.12,1.14 ± 0.1,1.08 ± 0.12,0.903 ± 0.11,1.14 ± 0.13,1.31 ± 0.29,1 (active)
CC1CCN(C2CC(=O)N(c3ccc(S(=O)(=O)N4CCOCC4)cc3)C2=O)CC1 (stereo not given),0.986 ± 0.082,1.02 ± 0.065,0.843 ± 0.05,1.02 ± 0.025,1.33 ± 0.096,0.995 ± 0.23,1 (active)
O=C(CCn1cnc2ccccc2c1=O)NCC1CCCN1c1ccccc1 (stereo not given),1.05 ± 0.054,1 ± 0.086,0.987 ± 0.046,0.983 ± 0.053,1.3 ± 0.086,1.2 ± 0.14,0.995 (active)
Cc1c(-c2ccccc2)nc2ccccc2c1C(=O)Nc1ccc(F)cc1F,0.568 ± 0.25,0.889 ± 0.097,0.689 ± 0.11,0.918 ± 0.061,1.36 ± 0.1,1.12 ± 0.19,0.953 (active)
CC(=O)N1CC(c2ccc(OC(C)C)cc2)CC1=O (stereo not given),1.07 ± 0.23,1.04 ± 0.084,0.961 ± 0.088,1.05 ± 0.03,1.22 ± 0.15,1.36 ± 0.16,0.999 (active)
Cc1cccc(NC(=O)Cc2c(C)nc(SCc3ccccc3F)[nH]c2=O)c1C,0.996 ± 0.059,1.13 ± 0.088,1.03 ± 0.081,0.938 ± 0.043,0.97 ± 0.081,0.937 ± 0.21,0.997 (active)
CN1CCC(OC(c2ccccc2)c2ccccc2)CC1.Cl,0.827 ± 0.31,1.17 ± 0.061,1.22 ± 0.087,0.638 ± 0.025,0.967 ± 0.19,1.08 ± 0.1,0.992 (active)
COc1ccc(CNCc2cccc3ccccc23)cc1OC,0.482 ± 0.04,0.912 ± 0.094,0.966 ± 0.042,0.832 ± 0.15,1.06 ± 0.086,1.16 ± 0.21,0.997 (active)
O=C(c1ccco1)c1nc2c(n1O)CCCCC2,1.12 ± 0.073,0.995 ± 0.089,1.03 ± 0.028,0.998 ± 0.07,0.971 ± 0.078,1.03 ± 0.1,1 (active)
CC1(C)OC[C@@H](COC(=O)CCc2ccc(OC[C@@H](O)CNCCNC(=O)N3CCOCC3)cc2)O1.Cl,1.05 ± 0.079,0.966 ± 0.072,0.987 ± 0.023,0.985 ± 0.098,0.97 ± 0.11,0.832 ± 0.2,1 (active)
O=C1Nc2ccc(Cl)cc2[C@@](C#CC2CC2)(C(F)(F)F)O1,0.352 ± 0.029,0.486 ± 0.024,0.631 ± 0.02,0.964 ± 0.056,0.715 ± 0.092,1.47 ± 0.2,0.114 (inactive)
CCOC(=O)C1=C(C)NC(C)=C(C(=O)OCC)C1c1cccs1,0.836 ± 0.23,0.998 ± 0.089,0.965 ± 0.12,0.929 ± 0.071,1.09 ± 0.3,1.08 ± 0.25,0.978 (active)
COc1ccc(C2=CC(=Cc3cccc(OC)c3OC)C(=O)O2)c(OC)c1,1.21 ± 0.3,1.06 ± 0.1,1.07 ± 0.086,1.04 ± 0.028,1.27 ± 0.18,1.16 ± 0.14,1 (active)
Cc1ccc(NC(=O)CN2C(=O)c3ccccc3C2=O)c(C(=O)O)c1,0.789 ± 0.077,0.894 ± 0.057,1.05 ± 0.091,0.982 ± 0.049,1.32 ± 0.098,1.5 ± 0.18,1.02 (active)
CC#CCn1c(N2CCCC(N)C2)nc2c1c(=O)n(Cc1nc(C)c3ccccc3n1)c(=O)n2C (stereo not given),0.931 ± 0.24,1.08 ± 0.085,0.972 ± 0.065,0.925 ± 0.033,1.23 ± 0.15,1.39 ± 0.13,0.988 (active)
O=c1n(CCCN2CCN(c3cccc(Cl)c3)CC2)nc2ccccn12 [Prestw-292],0.813 ± 0.062,0.912 ± 0.067,0.899 ± 0.089,0.932 ± 0.041,1.19 ± 0.14,1.19 ± 0.24,1.06 (active)

SMILES,"NF-kB reporter [1, 4]",NF-kB reporter ([1]; agonist: LPS 0.1 ug/mL),NF-kB reporter ([1]; agonist: MPLA […]),IRF reporter ([2]; agonist: 3'3'-cGAMP 10 ug/mL),IRF reporter ([2]; agonist: LPS 0.1 ug/mL),IRF reporter ([2]; agonist: MPLA […]),viability score [3]
CCCN(CCC)CCc1cccc2c1CC(=O)N2.Cl,0.998 ± 0.079,0.945 ± 0.046,1.03 ± 0.074,0.926 ± 0.071,0.925 ± 0.037,0.912 ± 0.083,0.997 (active)
Nc1ncn(C2OC(CO)C(O)C2O)c(=O)n1 (stereo not given),2.76 ± 0.66,1.35 ± 0.075,4.3 ± 0.27,0.541 ± 0.026,0.728 ± 0.099,0.714 ± 0.085,0.808 (active)
Nc1cccc(O)c1,0.98 ± 0.099,1.08 ± 0.069,1.03 ± 0.023,0.983 ± 0.09,0.946 ± 0.092,0.938 ± 0.11,0.997 (active)
COc1ccc2cc(Br)ccc2c1CC(=O)O,0.759 ± 0.06,0.954 ± 0.045,1.01 ± 0.087,0.918 ± 0.043,1.29 ± 0.076,1.33 ± 0.19,1.02 (active)
COc1ccc(-c2oc3ccc(OC)cc3c2C(=O)Nc2ccccc2Cl)cc1,0.872 ± 0.051,1.05 ± 0.11,1.42 ± 0.041,0.756 ± 0.052,0.865 ± 0.062,1.84 ± 0.28,1 (active)
CC(C(=O)O)c1ccc2c(c1)CC(=O)c1ccccc1S2 (stereo not given),1.19 ± 0.18,1.19 ± 0.43,0.977 ± 0.06,1.03 ± 0.032,1.26 ± 0.42,1.22 ± 0.13,0.988 (active)
O=C(Cc1ccc(Cl)cc1)Nc1ccc2oc(-c3c(F)c(F)c(F)c(F)c3F)nc2c1,0.931 ± 0.097,0.882 ± 0.12,0.696 ± 0.059,0.698 ± 0.028,1.32 ± 0.12,1.07 ± 0.11,1.01 (active)
COc1ccc(CNC(=O)c2cnc3n(c2=O)CCS3)cc1,1.21 ± 0.29,1.04 ± 0.055,2.54 ± 1.4,0.934 ± 0.038,1.1 ± 0.15,1.25 ± 0.19,1 (active)
CCN(CC)c1ccc(C=NNC(=O)c2ccccc2)c(O)c1,2.34 ± 0.38,2.11 ± 0.16,4.3 ± 0.34,0.0729 ± 0.013,2.18 ± 0.29,2.36 ± 0.42,0.814 (active)
CCOC(=O)N1CCN(C(=O)CSc2ccc(-c3ccccc3)nn2)CC1,1.15 ± 0.086,1.05 ± 0.055,1.09 ± 0.06,0.931 ± 0.051,0.96 ± 0.1,0.906 ± 0.073,0.993 (active)
CC(Nc1ccc(N)cc1)=C1C(=O)c2ccccc2C1=O,0.913 ± 0.083,0.855 ± 0.043,1.01 ± 0.09,0.888 ± 0.059,1.49 ± 0.1,1.68 ± 0.15,1 (active)
COC(CNS(=O)(=O)c1ccccc1Br)c1ccc(Cl)s1 (stereo not given),0.968 ± 0.32,1.08 ± 0.1,1.07 ± 0.071,1.18 ± 0.039,1.01 ± 0.12,1.21 ± 0.24,0.959 (active)
COc1c(C)c2c(c(O)c1C/C=C(\C)CCC(=O)OCCN1CCOCC1)C(=O)OC2,0.66 ± 0.12,0.222 ± 0.02,0.517 ± 0.047,0.608 ± 0.049,1.28 ± 0.13,1.24 ± 0.13,0.813 (active)
Br.O=S(=O)(c1ccc(-c2csc(Nc3ccc(Br)cc3)n2)cc1)N1CCCC1,0.814 ± 0.063,1.08 ± 0.099,0.858 ± 0.065,1.03 ± 0.034,1.37 ± 0.1,1.2 ± 0.16,1.01 (active)
CN(C)c1ccc(C=C(C#N)c2nc(-c3cc4ccccc4oc3=O)cs2)cc1,0.972 ± 0.057,1.04 ± 0.13,0.955 ± 0.079,0.86 ± 0.03,1.36 ± 0.091,1.15 ± 0.24,1.01 (active)
O=C(CSc1nnc(COc2ccc(Cl)cc2)o1)N1CCCc2ccccc21,0.883 ± 0.044,1.12 ± 0.11,0.853 ± 0.086,0.885 ± 0.044,0.823 ± 0.05,0.866 ± 0.29,1.01 (active)
Cc1cc(C#N)cc(C)c1Oc1nc(Nc2ccc(C#N)cc2)nc(N)c1Br,1.15 ± 0.049,1.3 ± 0.1,1.5 ± 0.14,1.39 ± 0.21,1.05 ± 0.24,1.28 ± 0.42,0.97 (active)
